From PubChem BioAssay
A selection: hits, their analogues and other compounds. The true share with any hit is near 2%.
Shn3 inh set2: inhibitors of Schnurri-3 3'UTR reporter in osteoblasts. Clone20 osteoblast Shn3 3'UTR firefly luciferase, 24 h. inhibition, % at 12.5 µM. 360,000 compounds, 0.52% hits. AID 588674;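 active = mean inhibition of at least 75% with every replicate also reaching 75%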;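 note: 0% = median of neutral control wells and 100% = pilot-screen positive control compound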
EWS-Fli block: blocks EWS/Fli oncoprotein-driven transcription | A673 NR0B1-luciferase reporter, viability-normalised | inhibition, % at 12.6 µM | 350,000 compounds, 0.67% hits | AID 651661;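 active = mean inhibition of at least 50% after viability correction, with every replicate also passing that limit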;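 note: firefly luciferase signal divided by Alamar Blue viability fluorescence both relative to DMSO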
CF NFkB inh: cystic fibrosis NF-kB activation inhibition. 360,000 compounds, 0.86% hits. inhibition, % at 5 µM. KKLEB NF-kB-GFP reporter, PAF-induced, GFP fluorescence overnight;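 active = at least 50% inhibition at 5 µM, scaled per plate between neutral and stimulator controls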;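 note: PAF is a Pseudomonas aeruginosa culture filtrate used as stimulus; plate controls were PAF-stimulated DMSO wells for no effect and unstimulated DMSO wells for full effect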
PAX8 reporter: inhibitors of PAX8 transcriptional activity in RMG-I cells. RMG-I TPO-luciferase reporter, SteadyGlo, 24 h. inhibition, % at 12.6 µM. 360,000 compounds, 1.2% hits. AID 652154;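 active = mean replicate inhibition at least 60% with every replicate also reaching 60%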;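 note: luciferase light reporting Pax8 driven TPO promoter activity; plate controls were median of neutral control wells for no effect and mitoxantrone controls for full effect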
KKLEB tox: reduces viability of KKLEB cystic fibrosis airway cells | KKLEB CF airway cells viability, ATPlite luminescence, overnight; stronger effect = lower value; cells stimulated with P. aeruginosa culture filtrate | activity change (cytotoxicity), % at 5 µM | 360,000 compounds, 0.36% hits | AID 602141;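 active = corrected activity change at or below -50% at 5 µM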
LGR2 inh: inhibitors of bursicon-induced Drosophila LGR2 receptor cAMP signaling; HEK293 LGR2, CRE-luciferase, bursicon-stimulated, 4 h; 380,000 compounds, 0.35% hits; AID 720647; inhibition, % at 9.99 µM;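 active = drop in luminescence signal, shown as inhibition above about 50% in the replicate tests, limit read from the data, passing the limit was not always enough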;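 note: agonist challenge used bursicon conditioned medium at about half maximal strength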
* hit, by the source's call; ? = inconclusive; nt = no result shown.

SMILES	Shn3 inh set2	EWS-Fli block	CF NFkB inh	PAX8 reporter	KKLEB tox	LGR2 inh
O=C(/C=C/c1cccc([N+](=O)[O-])c1)c1cccs1	10	30	44	-40	-1	14
COc1ccc(S(=O)(=O)N(C)C[C@H]2Oc3ccc(NC(=O)Nc4ccc(C(F)(F)F)cc4)cc3CC(=O)N([C@@H](C)CO)C[C@H]2C)cc1	nt	-19	nt	18	nt	6
C[C@H]1CN([C@@H](C)CO)C(=O)c2cc(C#Cc3cccnc3)cnc2O[C@@H]1CN(C)C	nt	-4	nt	nt	nt	-1
CNc1cc(C)c(C#N)c2nc3ccccc3n12	19	-20	-44	-18	-11	-6
CCC(CC)c1nnc(NC(=O)CCS(=O)(=O)Cc2ccccc2)s1	-38	8	4	62*	2	-5
COc1ccc(C(=O)CC(=O)c2ccc(C(C)(C)C)cc2)cc1	24	5	2	-22	-16	-18
Cc1noc(C)c1NC(=O)Nc1ccc2c(c1)C(=O)N([C@H](C)CO)C[C@@H](C)[C@@H](CN(C)Cc1ccc(Oc3ccccc3)cc1)O2	nt	12	nt	nt	nt	-2
Cc1ccc(C(=O)Nc2cnc3ccccc3c2)cc1	86*	nt	-5	90*	-20	nt
COc1ccc2cc1Oc1ccc(cc1)CC1c3c(cc(OC)c4c3Oc3cc5c(cc3O4)CCNC5C2)CCN1C (stereo unspecified)	54	nt	44	nt	-45	nt
CCOC(=O)c1cccc(NC(=O)c2ccc(N(C)C)cc2)c1	-16	76*	0	-59	-5	-15
COc1ccccc1CNC(=O)C[C@H]1C[C@@H]2c3cc(NS(=O)(=O)c4ccc(F)cc4)ccc3O[C@@H]2[C@@H](CO)O1	nt	14	nt	-3	nt	3
Cc1cc2nc(-c3ccc(SCC(=O)Nc4ccc(S(=O)(=O)N5CCCC5)cc4)nc3)[nH]c2cc1C	-31	nt	23	-80	-54*	-57
COc1cccc(S(=O)(=O)N[C@H]2CC[C@H](CCn3cc(-c4ccccc4OC)nn3)O[C@H]2CO)c1	nt	6	nt	5	nt	-1
COc1cc(C(=O)NN=C2c3ccccc3-c3ccccc32)cc(OC)c1OC	nt	59*	nt	14	nt	-3
CN(C)CCN(C(=O)/C=C/c1cccs1)c1nc2c(F)cc(F)cc2s1	55	nt	32	97*	-31	28
C[C@H](CO)N1C[C@H](C)[C@H](CN(C)Cc2ccc3c(c2)OCO3)OCc2ccccc2-c2ccccc2C1=O	nt	6	nt	31	nt	-1
Cc1ccc(S(=O)(=O)Nc2ccc3c(c2)C(=O)N([C@@H](C)CO)C[C@H](C)[C@@H](CN(C)Cc2ccc(C(F)(F)F)cc2)OCCCC[C@H](C)O3)cc1	nt	15	nt	80*	nt	24
C=C(CN(C)C)C(=O)c1cc(C)ccc1C	95*	33	30	52	0	-3
COC(=O)C1=CN(c2ccc(OC)cc2OC)C(N)=C(C#N)C1c1ccccc1F (stereo unspecified)	nt	53*	nt	22	nt	-14
O=C(C[C@@H]1CC[C@H](NC(=O)Nc2ccc(F)cc2)[C@@H](CO)O1)NCc1ccccn1	nt	-6	nt	-8	nt	-1
CC1=CC(C)(C)N2C(=O)C(=O)c3cc(OC(=O)c4ccco4)cc1c32	17	?	64*	13	-15	7
CCCC#Cc1ccc([C@@H]2[C@@H](C#N)N(S(=O)(=O)c3cccc(F)c3)[C@H]2CO)cc1	nt	-4	nt	81*	nt	12
CN(C)c1ccc(N=Nc2nccs2)cc1	-39	20	-30	13	-32	86*
Cc1ccc(NC(=O)C2CCN(S(=O)(=O)c3ccc4c(c3)NC(=O)C(C)S4)CC2)cc1C (stereo unspecified)	88*	9	-4	1	15	14
CCCN(C)C[C@@H]1Oc2cc(-c3ccc(C#N)cc3)ccc2S(=O)(=O)N([C@H](C)CO)C[C@@H]1C	nt	2	nt	2	nt	-6
SMILES	Shn3 inh set2	EWS-Fli block	CF NFkB inh	PAX8 reporter	KKLEB tox	LGR2 inh
COc1ccc2c3c(n(C)c2c1)[C@H](CO)N(C(=O)C1CCCCC1)CC31CCN(C(=O)CN(C)C)CC1	nt	-5	nt	-26	nt	-6
C[C@H]1CN([C@@H](C)CO)S(=O)(=O)c2ccc(-c3cccc(C(=O)N(C)C)c3)cc2O[C@H]1CN(C)C(=O)Cc1ccccn1	nt	2	nt	nt	nt	9
CC(C)CC#Cc1cnc2c(c1)C(=O)N([C@@H](C)CO)C[C@H](C)[C@@H](CN(C)Cc1ccccc1)O2	nt	25	nt	nt	nt	-2
C[C@@H]1CCCCO[C@H](CN(C)C(=O)c2ccccc2)[C@@H](C)CN([C@H](C)CO)C(=O)c2cc(NC(=O)Cc3ccccc3)ccc2O1	nt	1	nt	20	nt	20
O=C(C[C@H]1C=C[C@@H](NS(=O)(=O)c2ccc(F)cc2)[C@@H](CO)O1)NCCc1ccncc1	nt	-1	nt	-33	nt	-1
C#CCN(C[C@@H]1[C@@H](OC(=O)Nc2cccs2)[C@@H](OC(=O)Nc2cccs2)Cn2c(=O)ccc(=O)n21)S(=O)(=O)c1ccc(C)cc1	-12	?	81*	113*	-60*	48
Cc1ccc(C)c(N2CCN(c3ncccc3[N+](=O)[O-])CC2)c1	24	0	25	62*	3	32
C[C@H](NC(=O)[C@H]1[C@H](CO)[C@H]2Cn3c(ccc(-c4cccc(F)c4)c3=O)[C@H]2N1C)c1ccccc1	nt	3	nt	2	nt	12
CCSc1ncc(Cl)c(C(=O)Nc2ccc(S(=O)(=O)Nc3ncccn3)cc2)n1	-13	-2	9	-9	1	-15
Cc1noc(C)c1NC(=O)N(C)C[C@H]1OCCCC[C@H](C)Oc2ccc(N(C)C)cc2C(=O)N([C@@H](C)CO)C[C@@H]1C	nt	-7	nt	1	nt	7
N#CCSc1nc2cc(C(=O)N3CCC(C(N)=O)CC3)ccc2c2nc3ccccc3n12	9	nt	68*	nt	-26	nt
Cc1noc(C)c1NC(=O)Nc1ccc2c(c1)C(=O)N([C@@H](C)CO)C[C@@H](C)[C@@H](CN(C)C(=O)Nc1c(C)noc1C)OCCCC[C@@H](C)O2	nt	-9	nt	-16	nt	9
Cc1ccc2nc(C)cc(Nc3ccc([N+](=O)[O-])cc3)c2c1	48	40	-72	96*	-24	?
CCCC#Cc1ccc2c(c1)O[C@@H](CN(C)CCC)[C@@H](C)CN([C@@H](C)CO)S2(=O)=O	nt	19	nt	nt	nt	-6
O=S(=O)(c1cccc(F)c1)N1[C@@H]2CNC[C@H]1C2c1ccc(-c2ccc(F)cc2)cc1 (stereo partly specified)	nt	-10	nt	-3	nt	-16
Cc1c(NC(=O)c2cc(-c3ccccc3)nc3ccccc23)c(=O)n(-c2ccccc2)n1C	22	0	10	0	-14	10
Cc1noc(C)c1S(=O)(=O)N(C)C[C@H]1OCCCC[C@@H](C)Oc2ccc(NC(=O)CCCCCC(=O)Nc3ccccc3N)cc2C(=O)N([C@@H](C)CO)C[C@@H]1C	nt	-2	nt	14	nt	-23
CC(=O)c1ccc(N2CCN(S(=O)(=O)c3ccc4c(c3)CC(C)N4C(=O)C3CC3)CC2)cc1 (stereo unspecified)	88*	5	17	20	-23	-8
CN(C)S(=O)(=O)c1cccc(NC(=O)c2cccc(S(=O)(=O)N3CCc4ccccc43)c2)c1	92*	21	20	54	-6	21
Cc1ccc(S(=O)(=O)Nc2ccc3c(c2)C(=O)N([C@@H](C)CO)C[C@H](C)[C@@H](CN(C)C(=O)Nc2cccc4ccccc24)OCCCC[C@H](C)O3)cc1	nt	14	nt	70*	nt	4
COc1ccc(CCN2C(=O)C=CC2=O)cc1OC	63	25	6	95*	-4	1
